Values joined by “and” are separate entries in the source; they are usually repeats but may differ in a detail not shown here. Equal values may be shown once. Among all 100,000 compounds or so, about 930 (0.93%) were called active. Rule as the data show it: active = inhibition mostly above about 56% (no sharp cut-off); inactive = mostly below about 77%. The sample as a whole holds a higher share of actives than the screen did. A structure can be active in one record and inactive in another.
Molecular target: Salicylate synthase (Mycobacterium tuberculosis (strain CDC 1551 / Oshkosh)) (UniProt P9WFX0)
Sequence (P9WFX0 whole entry, looked up): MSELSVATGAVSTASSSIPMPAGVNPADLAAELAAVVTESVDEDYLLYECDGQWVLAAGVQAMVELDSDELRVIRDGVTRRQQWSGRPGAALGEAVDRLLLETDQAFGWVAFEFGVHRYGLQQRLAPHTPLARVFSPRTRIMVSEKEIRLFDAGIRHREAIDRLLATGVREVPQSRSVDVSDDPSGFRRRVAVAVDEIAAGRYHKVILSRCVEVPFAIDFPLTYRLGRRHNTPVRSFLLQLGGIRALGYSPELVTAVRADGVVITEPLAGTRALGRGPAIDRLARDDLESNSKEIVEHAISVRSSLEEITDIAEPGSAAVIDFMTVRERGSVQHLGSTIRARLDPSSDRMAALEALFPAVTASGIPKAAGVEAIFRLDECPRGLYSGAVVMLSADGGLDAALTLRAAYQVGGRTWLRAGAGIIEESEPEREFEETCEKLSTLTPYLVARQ
Test: inhibitors of M. tuberculosis MbtI – biochemical, fluorescence intensity, primary screen (AID 493033)
Details: purified MbtI enzyme, fluorescence intensity read-out, stronger effect = higher value, concentration not given here

Row | SMILES | inhibition
1 | O=C(O)Cc1cn(-c2ccccc2)nc1-c1cccs1 | -32.5% (inactive)
2 | Cc1csc(NC(=O)C2CCC(CNS(=O)(=O)c3cccc4nsnc34)CC2)n1 (centres undefined) | -0.3% (inactive)
3 | Cc1ccc(C(=O)CN(C)C2CCCCC2)cc1 | 12.6% (inactive)
4 | CCCc1cc(=O)[nH]c(SCc2ccc(C#N)cc2)n1 | -3.9% (inactive)
5 | CNCC(=O)Nc1ccc(OC)cc1 | -7.3% (inactive)
6 | CN=Cc1cc(-c2ccccc2)sc1S | 95.8% (active)
7 | CCCCS(=O)(=O)N(O)c1ccc(Cl)cc1 | 84.8% (active)
8 | O=C(O)CN1C(=O)/C(=C2/OC(=O)c3ccccc32)SC1=S | 13.1% (inactive)
9 | c1ccc(Nc2nncs2)cc1 | 12.9% (inactive)
10 | O=C(NCCCN1CCCC1)C1CCN(c2nc3ccccc3n3cccc23)CC1 | -7.35% (inactive)
11 | O=C(Nc1cccc(Br)c1)C1CC(=O)N(C2CCCC2)C1 (centres undefined) | -4.55% (inactive)
12 | CSC(=S)Nc1ccc(C)cc1 | -4.35% (inactive)
13 | CCn1c(=O)cc(SCC(=O)NC2CCCCC2)c2ccccc21 | -8.85% (inactive)
14 | COc1cc(/C=C/C(=O)N2CCc3ccccc3C2)cc(OC)c1OC | -28.7% (inactive)
15 | CCCCn1c2c(c(=O)n(C)c1=O)C(c1ccc(OC)cc1)C1=C(CCCC1=O)N2 (centres undefined) | -21% (inactive)
16 | O=C1CSc2ccccc2N1Cc1ccc(Cl)cc1 | -5.75% (inactive)
17 | S=c1[nH]nc(-c2ccncc2)n1/N=C/c1cccnc1 | -6.8% (inactive) and -8.55% (inactive)
18 | CN(C(=O)CSc1cccc[n+]1[O-])C1CCCCC1 | 2.9% (inactive)
19 | CCN(CC)c1ccc(-n2nc3cc(C)c(NC(C)=O)cc3n2)cc1 | 88.6% (inactive)
20 | Fc1ccc(NC(=S)N2CCN=C2Nc2ccc(F)cc2)cc1 | 72.3% (active)
21 | COc1cc(C#N)ccc1Oc1nc(CN2CCOCC2)nc2scc(-c3cccs3)c12 | 18.1% (inactive)
22 | O=C(CSc1nnc(-c2cccs2)n1-c1ccccc1)OC1CCS(=O)(=O)C1 (centres undefined) | -45% (inactive)

Row | SMILES | inhibition
23 | CCOC(=O)c1oc2ccccc2c1CN1c2cccc3cccc(c23)S1(=O)=O | -5.65% (inactive)
24 | N#C/C(=N\Nc1ccccc1)C(=O)C1CC1 | 97% (active)
25 | COc1ccccc1Nc1nc2c(S(=O)(=O)c3c(C)cc(C)cc3C)nnn2c2ccccc12 | 3.35% (inactive)
26 | O=C1CSC2=NC3=C(CCCC3=C3SCCCS3)C(c3ccccc3)N12 (centres undefined) | -4.55% (inactive)
27 | CC(C)n1c(-c2ccncc2)n[nH]c1=S | 93.6% (active)
28 | O=C(c1ccco1)N1CCCCCCC1 | -14.8% (inactive)
29 | CCCN(CC1CC1)Cn1c(=S)sc2ccccc21 | 65.8% (active)
30 | CC1(C)Oc2ccccc2C2CC(c3ccccc3)=NN21 (centres undefined) | 10.8% (inactive)
31 | O=C1C=CC(=O)N1c1ccc(N2CCCCC2)cc1 | 99.7% (active)
32 | FC(F)(F)c1cccc(-n2c(-c3ccncc3)n[nH]c2=S)c1 | 6% (inactive)
33 | COC(=O)c1cccc(OCC(O)CNC2CCN(Cc3ccccc3)CC2)c1 (centres undefined) | 12.9% (inactive)
34 | COC(=O)c1ccc(N)cc1 | 16.6% (inactive)
35 | CCCCNC(=O)c1cccc(OC)c1 | -2.5% (inactive)
36 | C=C(C)CNC(=S)NN | 98.5% (active)
37 | OC1CCN(C(=S)Nc2ccccc2)CC1 | -8.65% (inactive)
38 | COc1ccc(OC)c(NC(=O)CC(Cc2ccccc2OC)C(=O)O)c1 (centres undefined) | 2.1% (inactive)
39 | CCOC(=O)CSc1ccccn1 | 81.9% (active)
40 | CC(OC(=O)c1ccccc1NS(=O)(=O)c1ccc2[nH]c(=O)[nH]c2c1)C(=O)N1CCCCC1 (centres undefined) | -42.9% (inactive)
41 | Cc1ccc2[nH]c3c(c2c1)CCCC3O (centres undefined) | 53.3% (inactive)
42 | COc1ccccc1-c1nnc(Cc2ccc(F)cc2Cl)o1 | -4.2% (inactive)
43 | CCOC(=O)c1c(N)sc2c1CC(C)(C)OC2 | 64.8% (inactive)
44 | CC(NC(=O)c1ccccc1NC(=O)c1ccco1)C(=O)NN(c1ccccc1)c1ccccc1 (centres undefined) | 31.5% (inactive)

Row | SMILES | inhibition
45 | O=C(COC(=O)/C=C/c1cccs1)Nc1ncc(Br)s1 | 0.8% (inactive)
46 | CC(=O)Oc1ccc(N(C(C)=O)S(=O)(=O)c2ccc(Cl)cc2)cc1 | -0.9% (inactive)
47 | COCCNc1oc(COc2ccc(Br)cc2)nc1C#N | -15% (inactive)
48 | Cc1cc(C)nc(SCc2nnc(SCC(=O)N3c4ccccc4Sc4ccc(Cl)cc43)o2)n1 | -20.7% (inactive)
49 | CC(=O)OC1=C(Sc2ccc(Cl)cc2)C(=O)CCC1 | 59.8% (active)
50 | O=C1NC(=S)N(c2ccc(Br)cc2)C(=O)/C1=C/c1ccsc1 | 55.9% (active)
51 | CC1(C)CC(=O)C(Sc2ccc(Cl)cc2)=C(N2CCOCC2)C1 | 4.9% (inactive)
52 | O=C(C1CCNCC1)N1CCCCC1 | 6.4% (inactive)
53 | COc1ccc(-n2c(SCC(=O)c3ccc4c(c3)NC(=O)CO4)nc3ccccc3c2=O)cc1OC | -1.55% (inactive)
54 | O=c1ccc(-c2ccc(S(=O)(=O)Nc3ccccc3)o2)n[nH]1 | 1.95% (inactive)
55 | O=C(c1ccc(Cl)cc1)N1CCCC1 | -5.1% (inactive)
56 | COCCCn1cc(C(=O)c2cc(F)ccc2O)cc(C#N)c1=O | 0.95% (inactive)
57 | CCc1ccccc1NC(=O)CSc1nc2c(c(=O)[nH]1)CCC2 | 9.6% (inactive)
58 | CCOC(=O)c1cc(S(=O)(=O)NC2CCCc3ccccc32)cn1C (centres undefined) | -4.15% (inactive)
59 | COc1cccc(C(=O)Nc2ccc(N3CCCC3)cc2)c1 | -7% (inactive)
60 | S=c1[nH]nc(COc2ccccc2)o1 | 64% (active) and 19.4% (inactive)
61 | S=c1[nH]nc(Nc2ccccc2)s1 | 99.7% (active)
62 | Cc1occc1-c1nnc2n1N=C(c1ccc(-c3cc(Cl)ccc3Cl)o1)CS2 | 98% (active)
63 | COc1cc(Br)c(CC(=O)N2CCOCC2)cc1OC | -8.25% (inactive)
64 | COC(=O)c1cc(Cl)cc(Cl)c1O | -95.7% (inactive)
65 | CCCCSC1=NC(C)(C)Nc2ccccc21 | -13.3% (inactive)
66 | Cc1ccccc1NC(=O)NC(=O)CC#N | -2.55% (inactive)

Row | SMILES | inhibition
67 | CCOc1ccc2c(c1)sc1nc(=O)n(-c3ccccc3)c(=O)n12 | 3.85% (inactive)
68 | CCOC(=O)c1c(-n2cnnn2)sc(C)c1C | 589% [above what the read-out allows, likely interference] (inactive)
69 | O=C(NC1=NCCS1)c1ccccn1 | -4.65% (inactive)
70 | Cc1nc(Cc2nnc(SC/C(O)=C(\C#N)c3nc4ccccc4[nH]3)o2)cs1 | 25.6% (inactive)
71 | CC(C)c1n[nH]c(=S)n1N | 96.5% (active)
72 | O=c1cc(-c2ccccc2)sc2ccc(Cl)cc12 | -0.1% (inactive)
73 | NCCc1ccc(Cl)cc1 | -11.3% (inactive)
74 | O=C(c1ccco1)N1CCN(C(=O)c2cnn(-c3ccccc3)c2-n2cccc2)CC1 | -6.6% (inactive)
75 | COCCn1cnc2ccccc21 | -7.65% (inactive)
76 | O=C(C1=Cc2sc3c(c2CS1)CCCC3)N1CCCC1 | 98.8% (active)
77 | O=C(CSc1nnc2n1CCCCC2)N(Cc1cccs1)c1ccc2c(c1)OCCO2 | -10.9% (inactive)
78 | O=C(O)CCCN1C(=O)/C(=C2\SC(=S)N(CCCC(=O)O)C2=O)SC1=S | 88.5% (active)
79 | CCc1c(C)sc2nc(CC(=O)N3CCOCC3)[nH]c(=O)c12 | -33.3% (inactive)
80 | O=C1CN(C(=O)C2COc3ccccc3O2)c2ccccc2N1 (centres undefined) | -23.2% (inactive)
81 | Oc1c(C(Nc2ccccn2)c2cccnc2)ccc2cccnc12 (centres undefined) | 28.4% (inactive)
82 | O=C(/C=C\c1cn(-c2ccccc2)nc1-c1cccs1)N1CCOCC1 | -50.8% (inactive)
83 | O=C(CSc1ccc(Cl)cc1)N1CCc2ccccc21 | -9.4% (inactive)
84 | N#Cc1c(-c2c(O)[nH]c3ccccc23)c2c(-c3ccncc3)[nH]nc2oc1=N | -1.15% (inactive)
85 | N#Cc1ccc(NC(=O)CSc2ncn[nH]2)cc1 | 15.7% (inactive)
86 | Cn1ncc2c(NCc3cccnc3)ncnc21 | 0.9% (inactive)
87 | CCOC(=O)c1cc(-c2ccccc2)no1 | -8.95% (inactive)
88 | Cc1nc2cccc[n+]2c(-c2ccccc2)c1C | -10.6% (inactive)

Row | SMILES | inhibition
89 | C/C(=N/NC(=O)CCc1ccccc1)C1CC1 | -4.85% (inactive)
90 | CNC(=O)O/N=C/c1nn(C(C)=O)cc1Br | 2.45% (inactive)
91 | CC(C)n1nc(C(N)=O)c2ccccc2c1=O | 14.1% (inactive)
92 | Cc1ccc(Sc2c(C)[nH]n(-c3ccccc3)c2=O)cc1 | -4.4% (inactive)
93 | Cc1cc(C)n(C(=O)C2CC=CCC2C(=O)O)n1 (centres undefined) | -7.4% (inactive)
94 | Cn1c(SCc2nc(-c3cccs3)no2)nnc1-c1ccncc1 | -11.6% (inactive)
95 | COc1ccc(Cc2nnc(SCC(=O)Nc3ccc(S(=O)(=O)N4CCCCCC4)cc3)o2)cc1 | -15.5% (inactive)
96 | COc1cc(OC)cc(C(=O)NC(C(=O)N2CCC2)C(C)C)c1 (centres undefined) | -3.25% (inactive)
97 | Cc1ccc(NC(=O)CN2C(=O)OC(C)(C)C2(C)O)cc1 (centres undefined) | -10% (inactive)
98 | O=C(NCCC1=CCCCC1)Nc1ccc(Cl)cc1 | -5% (inactive)
99 | CCOC(=O)C1=C(C)NC(C)=C(C(=O)OCC)C1C(=O)OCc1cc(=O)n2cc(C)ccc2n1 | -9.2% (inactive)
100 | O=C(CSc1ccc(Br)cc1)c1ccco1 | 55.8% (active)
101 | CC1=NOC(=O)C1C(c1cccc(Br)c1)c1c(C)[nH]n(-c2ccccc2)c1=O (centres undefined) | 98.3% (active)
102 | O=C(CCCn1c(=O)oc2ccccc21)Nc1cccnc1 | -8.05% (inactive)
103 | COc1ccc(Cc2nnc(SC)[nH]c2=O)cc1 | 10.6% (inactive)
104 | Cc1ccccc1NC(=O)CSC(=O)c1ccccc1 | 75% (active)
105 | CC(O)CNc1nc2ccccc2n1CC(O)COCc1ccco1 (centres undefined) | -2.1% (inactive)
106 | Cc1ccc(-c2nnc(SCc3c(C)cc(C)cc3C)o2)cc1 | -3.75% (inactive)
107 | Cc1ccc(-n2c(SC(C)C(=O)NC(N)=O)nc3ccccc32)cc1 (centres undefined) | -6.15% (inactive)
108 | CCN(Cc1nc(-c2ccc(OC)c(OC)c2)no1)C(=O)CCC1CCCCC1 | -0.6% (inactive)
109 | CCOC(=O)c1c(N)sc2c1CCCS2 | 70.4% (active)

Reference: PubChem BioAssay AID493033 (ICCB-Longwood Screening Facility, Harvard Medical School, 2011)
